Screening data (PubChem BioAssay)
USP17 block – human USP17-like deubiquitinase inhibition; A8MUK1; purified USP17, Ub-rhodamine cleavage fluorescence, 3 h; inhibition, % at 50 µM; 47,000 tested, 6.5% active; AID 1645855
UCHL1 block – human UCHL1 deubiquitinase inhibition; AID 1645859; P09936; inhibition, % at 20 µM; 47,000 tested, 0.2% active; purified UCHL1, Ub-rhodamine cleavage fluorescence
USP7 inh – inhibitors of human USP7 deubiquitinase; purified USP7, Ub-rhodamine cleavage fluorescence; inhibition, % at 20 µM; 47,000 tested, 0.3% active; AID 1645854
Target sequence (Q93009 whole entry, looked up): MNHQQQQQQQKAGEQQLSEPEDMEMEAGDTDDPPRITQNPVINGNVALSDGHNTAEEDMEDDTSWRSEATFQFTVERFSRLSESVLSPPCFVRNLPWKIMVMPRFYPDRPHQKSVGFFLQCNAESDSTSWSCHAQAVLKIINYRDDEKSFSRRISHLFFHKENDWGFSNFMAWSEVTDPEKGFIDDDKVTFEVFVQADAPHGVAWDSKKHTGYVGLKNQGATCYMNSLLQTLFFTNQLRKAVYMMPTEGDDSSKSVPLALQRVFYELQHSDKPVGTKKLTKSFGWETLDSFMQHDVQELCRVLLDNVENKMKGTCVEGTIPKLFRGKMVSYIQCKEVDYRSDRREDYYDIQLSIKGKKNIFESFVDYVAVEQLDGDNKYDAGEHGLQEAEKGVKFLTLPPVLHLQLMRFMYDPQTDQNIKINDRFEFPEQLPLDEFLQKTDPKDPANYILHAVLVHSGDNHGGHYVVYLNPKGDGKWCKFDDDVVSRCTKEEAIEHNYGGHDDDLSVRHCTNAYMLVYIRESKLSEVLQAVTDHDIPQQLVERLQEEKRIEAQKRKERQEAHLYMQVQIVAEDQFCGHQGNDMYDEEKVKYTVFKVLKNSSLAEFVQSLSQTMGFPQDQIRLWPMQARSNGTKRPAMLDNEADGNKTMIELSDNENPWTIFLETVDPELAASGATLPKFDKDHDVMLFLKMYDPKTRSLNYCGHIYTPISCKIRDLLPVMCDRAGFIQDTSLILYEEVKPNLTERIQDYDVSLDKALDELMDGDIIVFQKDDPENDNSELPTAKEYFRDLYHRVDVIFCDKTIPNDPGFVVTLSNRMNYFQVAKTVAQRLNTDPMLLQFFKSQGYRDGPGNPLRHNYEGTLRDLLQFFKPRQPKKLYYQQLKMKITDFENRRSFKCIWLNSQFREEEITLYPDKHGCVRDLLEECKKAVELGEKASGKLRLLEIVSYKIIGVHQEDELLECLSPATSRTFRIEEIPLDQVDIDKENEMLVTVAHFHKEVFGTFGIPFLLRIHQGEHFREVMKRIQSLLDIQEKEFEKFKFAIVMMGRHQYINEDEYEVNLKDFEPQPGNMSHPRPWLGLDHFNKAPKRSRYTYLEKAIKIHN
USP10 block – human USP10 deubiquitinase inhibition. Q14694. purified USP10, Ub-rhodamine fluorescence, 60 min. inhibition, % at 20 µM. 47,000 tested, 1.1% active. AID 1645856
USP30 block – human USP30 deubiquitinase inhibition; Q70CQ3; purified USP30, Ub-rhodamine cleavage fluorescence; inhibition, % at 25 µM; 47,000 tested, 5.3% active; AID 1645860
USP8 block – inhibitors of human USP8 deubiquitinase. 47,000 tested, 4.2% active. AID 1645853. P40818. inhibition, % at 20 µM. purified USP8, Ub-rhodamine cleavage fluorescence, 30 min
* marks the source's active call; other numbers are inactive results; i = inactive; . = not tested or not shown. An excerpt weighted towards active compounds, which were near 13% of everything screened. No stated cut-off is given here; in the data, active means inhibition above about 30%; inactive means the rest.

SMILES	USP17 block	UCHL1 block	USP7 inh	USP10 block	USP30 block	USP8 block
N#Cc1c(-c2ccc(Cl)cc2)ccn2nc(-c3ccco3)nc12	-8	2	-82	-9	i	48*
CCn1c(=O)c(CCC(=O)NCc2ccc(OC)cc2)c(C)c2c(C)nn(-c3ccccc3C)c21	70*	7	6	5	77*	2
CC(=O)c1ccc(NS(=O)(=O)c2cc(C)cc3c2OCCN3C)cc1	-10	-2	-7	0	-6	-2
CC(C)OCCCNc1nnc(-c2nc(C3CC3)no2)c2ccccc12	0	-1	-3	8	16	5
CO[C@H]1CC[C@H](O)c2c1oc1c3c4c(c(O)c1c2=O)-c1c(cc2c(Cl)c(C)n(N)c(=O)c2c1O)C[C@@H]4OCO3	62*	10	3	23	1	26
CSc1ccc(/C=C/c2nc(-c3ccccc3O)n[nH]2)cc1	46*	10	4	21	9	64*
CCN1CCN(CCCNC(=O)c2ccc3c(=O)n(CCc4ccccc4)c(=O)[nH]c3c2)CC1	3	0	-8	-3	32*	11
CN1CCCN(C(=O)c2nc3c(o2)CN(C(=O)c2cccnc2)C3)CC1	-37	-7	-7	-5	-140	-10
O=C(NC1CC1)C1c2ccccc2C(=O)N(C2CCCC2)C12CCCCC2 (configuration not stated)	-3	-3	-3	-4	-10	-2
CCOC(=O)c1nnc(N)s1	-4	-3	0	6	7	-14
O=c1cc(CSc2nnnn2-c2ccccc2)nc(N2CCN(c3ccccc3)CC2)[nH]1	-13	-2	0	8	-39	-3
Cc1cc(C(=O)COc2ncnc3sccc23)c(C)n1-c1ccc2c(c1)OCO2	57*	0	-8	4	.	8
CCCn1c(=O)[nH]c2nc(N3CCCCC3)sc2c1=O	33*	-2	4	-3	-25	-1
CN(C(=O)Cn1cccc(S(=O)(=O)N2CCCCCC2)c1=O)c1ccccc1	-10	-4	-8	-5	-34	-5
O=C1C(NS(=O)(=O)Cc2cc(F)cc(F)c2)CCN1c1ccccc1 (configuration not stated)	47*	-2	0	4	-13	11
O=C(CN1CCc2ccccc21)Nc1ccccc1F	-3	-3	-5	-4	-37	1
O=C(Nc1ccncc1)c1cn(Cc2ccccc2)cc2c(=O)n(-c3ccccc3)nc1-2	24	7	12	17	50*	18
Cc1cccc(CSCCNC(=O)CN2C(=O)c3cccc4cccc2c34)c1	41*	-4	-4	-1	23	0
CCn1nccc1C1CCCN1C(=O)Nc1ccc(C)c(C)c1 (configuration not stated)	1	-2	-1	1	14	3
COc1ccc(NC(=O)CSc2nnc(-c3cc4ccccc4n3C)o2)cc1	17	5	10	26	11	27
Cc1ccc(-c2noc(-c3nnc(SCC(=O)NC4CCCC4)n3C)n2)cc1	53*	-1	2	2	29	12
O=C(CSc1nc2ccccc2[nH]1)N1CCN(c2ccc(F)cc2)CC1	-7	9	0	3	-47	9
Cc1cc2cc(CNC(=O)NC3CCCCC3)ccc2n1C	33*	-2	7	-5	-84	-9
Cc1ccc(C)c(CN2C(=O)COc3ccc(C(=O)c4ccccc4C(=O)O)cc32)c1	9	10	2	10	36*	25
COc1cccc(NC(=O)C2CCC(CNS(=O)(=O)c3ccc4c(c3)C(C)(C)C(=O)N4C)CC2)c1 (configuration not stated)	0	1	1	3	0	-8
SMILES	USP17 block	UCHL1 block	USP7 inh	USP10 block	USP30 block	USP8 block
CN(C)C(=O)c1ccc(Nc2nc(-c3cccnc3)nc3ccccc23)cc1	37*	0	-3	-12	-50	-19
Cc1cccc(OCCn2c(CCNC(=O)C3CCCCC3)nc3ccccc32)c1	42*	0	-6	32*	79*	48*
COc1ccc(CC(=O)NC2CCN(c3ccc(C)cc3)C2=O)cc1 (configuration not stated)	38*	2	3	3	17	-3
CC(C)(C)N1C(=O)c2ccncc2C1c1ccccc1 (configuration not stated)	-35	-5	-1	-10	-157	-95
COc1ccc(CNc2ccc(C(=O)OCc3ccccc3F)cc2S(=O)(=O)Nc2cccc(OC)c2)cc1	-12	2	6	33*	0	8
COc1ccc(CNC(=O)C2COc3ccc(OC)cc3C2)cc1 (configuration not stated)	34*	-4	-1	3	0	1
Cc1cccc(NC(=O)c2cnc(N3CCCC3)nc2C)c1	1	-3	-2	2	1	-9
CNc1nc(C2CCCNC2)nc2c1CCN(CCc1ccccc1)C2 (configuration not stated)	-28	-3	-1	-3	.	-16
Cc1nnc(SCC(=O)Nc2ccc3[nH]c(=O)[nH]c3c2)n1-c1ccccc1	34*	0	0	-7	-13	-33
O=C(NCc1csc(-c2ccccc2)n1)c1cc(F)cc2c1OCOC2	33*	0	-13	4	15	2
COCCN1Cc2c(C(=O)Nc3cccnc3)ncn2-c2ccccc2S1(=O)=O	5	0	-3	0	22	8
O=C(NCC1CCCO1)c1ccccc1N1C(=O)[C@@H]2Cc3c([nH]c4ccccc34)C(c3ccccc3)N2C1=O (some centres not stated)	-99	-14	-16	-9	-414	-85
Cc1cccc(NC(=O)Nc2ccccc2OCc2cc(=O)n3cccc(C)c3n2)c1	9	-2	5	26	29	36*
Cc1cccc(C(=O)Nc2cccc(SC(C(=O)Nc3ccc(O)c(C(=O)O)c3)c3ccccc3)c2)c1 (configuration not stated)	29	25	27	31*	6	88*
O=C(NCCc1ccccn1)c1cn2ccnc(-c3ccc(F)cc3)c2n1	21	2	1	-3	56*	2
Cc1cc(-c2ccc(C)c(S(=O)(=O)N3CC(=O)Nc4ccccc43)c2)on1	47*	-1	3	1	9	-1
